Source: PubChem BioAssay (NCATS)
Inconclusive results are not listed. Where a call stands in place of a potency, no number is given. Active and inactive are the calls of the source. Calls come from the whole dose curve; as a rule, active = well fitted cell-killing curve with a large enough effect; inconclusive = small, poorly fitted or top-dose-only effect; inactive = flat fitted curve, though single readings scatter.

Assay: qHTS of pediatric cancer cell lines to identify multiple opportunities for drug repurposing: Primary screen for Rh18 cells (AID 1347102); note: nearly all actives have a fitted effect of over 65% in size
Details: Rh18 rhabdomyosarcoma viability, CellTiter-Glo luminescence, 48 h; series mostly up to 46 µM
Text: Drug repurposing or repositioning has been offered as a strategy for drug development in oncology programs. This approach has special potential for childhood cancers and other rare or orphan diseases, where the expected return on new drug development has been a disincentive to pharmaceuticals.
In this project we exploit the poly-pharmacology of drugs to discover new indications via phenotypic screening of a panel of 19 well-characterized cell lines derived from solid tumors seen in children and adolescents. The goal is to identify approved drugs with previously unrecognized anticancer properties that has the potential to reveal new mechanisms and biological processes involved in carcinogenesis or drug resistance. We employed a titration-based paradigm (quantitative high-throughput screening or qHTS), where all compounds were tested at multiple concentrations for their effect on cell viability. Concentration-response curves (CRCs) were derived directly from the primary screen, and both potency and efficacy values were used to identify compounds with robust bioactivity profiles. We screened the NIH Chemical Genomics Center (NCGC) Pharmaceutical Collection (NPC) and Mechanism Interrogation Plate (MIPE) small molecule collections of approved and investigational compounds against these cell lines; and measured metabolically active cells after 48 hours of compound treatment as a proxy for cell viability.
Assay Submitter: Nathalia J. Martinez, National Center for Advancing Translational Sciences, National Institutes of Health, Rockville, MD, USA; email: natalia.martinez@nih.gov
[1] Shen, M et al. Quantitative high-throughput phenotypic screening of pediatric cancer cell lines identifies multiple opportunities for drug repurposing. Oncotarget 2017 Dec 19;9(4):4758-4772. PMID 29435139.
The cells were obtained from University of North Carolina (UNC), Pediatric Preclinical Testing Program (PPT), and Coriell Institute (CI).
qHTS cell viability assay:
Cells were assayed in growth media at a density of 500-1,000 cells/well. Five microliters of cells were dispensed into 1,536-well, white, solid-bottom, TC-treated plates (Greiner Bio One) using a multidrop dispenser and incubated at 37 degrees C, 5% CO2, under a humidified atmosphere for 5 hours. Twenty-three nanoliters of compounds and controls (neutral control DMSO or positive control bortezomib at final concentration of 2.3 µM) were subsequently transferred by Kalypsys pintool. For primary screens, the MIPE collection was tested at 11-point dilutions (final concentrations range from 0.78 nM to 46 µM) and the NPC collection at 8-point dilutions (final concentrations range from 0.59 nM to 46 µM). Compounds tested in follow-up screens were assayed at 11-point dilutions. Cells were incubated for 48 hours, followed by addition of 3 µL of CellTiter-Glo (Promega). After a 15 min incubation at room temperature, samples were analyzed for luminescence intensity using a ViewLux High-throughput CCD imager equipped with clear filters.
Potency is the fitted concentration of half-maximal effect.

| Structure (SMILES) | Potency |
| --- | --- |
| C=CC(=O)NCNC(=O)C=C | inactive |
| CCCC[N+]1(C)[C@H]2CC(OC(=O)[C@H](CO)c3ccccc3)C[C@H]1[C@H]1O[C@H]12 (stereo not given in full) | inactive |
| c1ccc2c(CN3CCNCC3)cccc2c1 | inactive |
| CCC(=O)OC1CCC2C3CCC4=CC(=O)CC[C@@]4(C)C3CC[C@]12C (stereo not given in full) | inactive |
| C#CC1(O)CCC2C3CCC4=CC(=O)CCC4(C)C3CCC21C (stereo not given) | inactive |
| C=C1C[C@H]2[C@H]3CCC(=O)[C@@]3(C)CC[C@@H]2[C@@]2(C)C=CC(=O)C=C12 | inactive |
| CCOP(=O)(OCC)C(C)NC(=O)N(CCCl)N=O (stereo not given) | inactive |
| CC(C)(C)NC[C@H](O)c1ccc(O)cc1Cl | inactive |
| Nc1ccc(Cl)cc1 | inactive |
| C[C@@H]1CC[C@@]2(OC1)O[C@H]1C[C@H]3[C@@H]4CC=C5C[C@@H](O[C@@H]6O[C@H](CO)[C@@H](O[C@@H]7O[C@@H](C)[C@H](O)[C@@H](O)[C@@H]7O)[C@H](O)[C@@H]6O[C@@H]6O[C@@H](C)[C@H](O)[C@@H](O)[C@@H]6O)CC[C@]5(C)[C@@H]4CC[C@]3(C)[C@@H]1[C@H]2C | 4180 nM (active) |
| CC(=O)[O][Hg][c]1ccccc1 | 2660 nM (active) |
| CC1=NN=C(c2ccc(N)cc2)c2cc3c(cc2C1)OCO3 | inactive |
| C[C@]12Cc3cn[nH]c3C[C@@H]1CC[C@@H]1[C@H]2CC[C@@]2(C)[C@H]1CC[C@]2(C)O | inactive |
| CC(C)(C)c1cc(C=C(C#N)C#N)cc(Br)c1O | inactive |
| Cc1cc(O)ccc1Cl | inactive |
| O=S(=O)(O)C(F)(F)C(F)(F)C(F)(F)C(F)(F)F | inactive |
| OCCCBr | inactive |
| C[C@H]1CCCC=CC2C[C@H](O)C[C@@H]2[C@H](O)C=CC(=O)O1 (stereo not given in full) | 1 nM (active) |
| CCOC(=O)c1cncn1[C@H](C)c1ccccc1 | inactive |
| C[C@]12CC[C@H](O)CC1=CC[C@H]1[C@H]3CCC(=O)[C@@]3(C)CC[C@@H]12 | inactive |

| Structure (SMILES) | Potency |
| --- | --- |
| Nc1ccc([N+](=O)[O-])cc1 | inactive |
| O=S(=O)(F)Cc1ccccc1 | inactive |
| CC(C)N[C@@H]1CCn2c(=O)[nH]c3cccc(c32)[C@@H]1O | 4690 nM (active) |
| COc1ccc2c(c1)CN(C)CC2c1ccc(Cl)c(Cl)c1 (stereo not given) | inactive |
| CCCCOC(=O)c1ccccc1C(=O)OCc1ccccc1 | inactive |
| CC[C@H]1C=CC=CC[C@@H](C)[C@H](O)[C@@](C)(O)C(=O)[C@@H](C)[C@H](O)[C@@H](C)C(=O)[C@@H](C)[C@H](O)[C@@H](C)C=CC(=O)O[C@@H]2[C@@H](C)[C@H](CC1)O[C@]1(CC[C@H](C)[C@H](C[C@@H](C)O)O1)[C@H]2C | 26400 nM (active) |
| C[C@H]([C@H](O)CCC(C)(C)O)[C@H]1CC[C@@]2(O)C3=CC(=O)[C@@H]4C[C@@H](O)[C@@H](O)C[C@]4(C)[C@@H]3CC[C@]12C | inactive |
| CC(=O)OCC1=C(C(=O)O)N2C(=O)[C@@H](N)[C@@H]2SC1 | inactive |
| Cc1[nH]nc2ccc(-c3cncc(OC[C@@H](N)Cc4c[nH]c5ccccc45)c3)cc12 | 2960 nM (active) |
| O=C(O)C(Cl)Cl | inactive |
| C[C@]12CC[C@@H]3[C@@H](CCC4=CC(=O)CC[C@@H]43)[C@@H]1CC[C@@H]2OC(=O)CCc1ccccc1 | inactive |
| Cc1c(N)nc([C@H](CC(N)=O)NC[C@@H](N)C(N)=O)nc1C(=O)N[C@H](C(=O)N[C@@H](C)[C@H](O)[C@@H](C)C(=O)N[C@@H](C(=O)NCCc1nc(-c2nc(C(=O)NCCC[S+](C)C)cs2)cs1)[C@@H](C)O)C(O[C@H]1O[C@H](CO)[C@H](O)[C@@H](O)[C@@H]1O[C@H]1O[C@H](CO)[C@@H](O)[C@H](OC(N)=O)[C@H]1O)c1cnc[nH]1 (stereo not given in full) | inactive |
| O=C(NCC1CCOCC1)c1cnc(Nc2ccc(Cl)cc2Cl)nc1C(F)(F)F | inactive |
| c1cc2c(cc1[C@H]1OC[C@H]3[C@H]1CO[C@H]3c1ccc3c(c1)OCO3)OCO2 | inactive |
| O=C(O)COc1ccccc1 | inactive |
| CC=C(C)C(=O)O[C@H]1C(C)=C2[C@@H]3OC(=O)[C@@](C)(O)[C@@]3(O)[C@@H](OC(=O)CCC)C[C@](C)(OC(C)=O)[C@@H]2[C@@H]1OC(=O)CCCCCCC | 13.2 nM (active) |
| COC(C)(C)CCCC(C)C/C=C/C(C)=C/C(=O)OC(C)C (stereo not given) | inactive |
| Cc1ccccc1-n1c(Cn2ncc3c(N)ncnc32)nc2cccc(C)c2c1=O | inactive |
| COC1=CC(C)=C[C@@H](C)[C@@H](O)[C@@H](C)CC(C)=CC=C[C@H](OC)[C@H]([C@@H](C)[C@@H](O)[C@H](C)[C@@]2(O)C[C@@H](O)[C@H](C)[C@@H](C(C)C)O2)OC1=O | 14800 nM (active) |
| C[C@@]12OC(=O)[C@]1([C@@H](O)[C@@H]1C=CCCC1)NC(=O)[C@H]2CCCl | 52.6 nM (active) |
